Screening data as filed in PubChem.
Vif inh: blocks HIV Vif function; HEK293T cells, Vif self-association by quenched fluorescence, imaging, 24 h; inhibition, % at 7.49 µM; 340,000 compounds, 0.35% hits; AID 602346; in the data active = inhibition above about 50%, passing the limit was not always enough; inconclusive = no clear call, values can overlap the other calls; inactive = below about 31%
Myeloid diff MLP: compounds promoting myeloid differentiation; 360,000 compounds, 1% hits; calls only at 10 µM; ER-HoxA9 myeloid progenitors, lysozyme-GFP differentiation, flow cytometry;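 active = normalized GFP-positive differentiation at or above the plate's own cutoff, the solvent-only control mean plus 3 SD; inconclusive = no clear call, values can overlap the other calls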;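 note: cells exposed to compound for four days before flow analysis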
RAD54 inh: blocks human RAD54 Holliday junction branch migration; Q92698; FAM/BHQ fluorescence; inhibition, % at 10.4 µM; 360,000 compounds, 0.14% hits;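 active = mean normalized replicate activity at least 40 and at least half of replicates scoring 40 or more; inconclusive = only one of the two criteria met; inactive = mean below 40 and under half of replicates reaching 40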;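 note: 0% = median of neutral control wells and 100% = median of positive control wells; inhibitors cause a drop in the FAM fluorescence signal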
Target sequence (Q92698 whole entry, looked up): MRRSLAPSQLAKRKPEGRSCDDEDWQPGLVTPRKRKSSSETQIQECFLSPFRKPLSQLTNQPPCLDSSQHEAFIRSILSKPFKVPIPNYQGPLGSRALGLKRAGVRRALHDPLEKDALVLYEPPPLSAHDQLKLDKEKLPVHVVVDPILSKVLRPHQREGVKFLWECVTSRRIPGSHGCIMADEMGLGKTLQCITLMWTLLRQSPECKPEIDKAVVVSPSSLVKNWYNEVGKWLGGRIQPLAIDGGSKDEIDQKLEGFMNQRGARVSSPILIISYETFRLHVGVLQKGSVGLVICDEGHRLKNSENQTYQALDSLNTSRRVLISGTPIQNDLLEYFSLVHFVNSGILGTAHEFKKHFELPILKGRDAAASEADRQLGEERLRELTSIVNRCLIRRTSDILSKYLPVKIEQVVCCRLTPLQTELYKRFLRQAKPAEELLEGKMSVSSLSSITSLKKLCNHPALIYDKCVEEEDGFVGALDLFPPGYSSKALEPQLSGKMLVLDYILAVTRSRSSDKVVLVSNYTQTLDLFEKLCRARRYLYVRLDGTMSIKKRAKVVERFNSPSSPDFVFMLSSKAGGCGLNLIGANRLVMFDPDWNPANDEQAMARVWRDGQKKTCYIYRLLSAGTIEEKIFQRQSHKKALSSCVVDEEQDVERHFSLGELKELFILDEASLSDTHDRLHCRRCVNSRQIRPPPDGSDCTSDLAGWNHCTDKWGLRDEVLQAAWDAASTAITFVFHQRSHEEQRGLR
Glyco luc inh: N-linked glycosylation inhibition | 360,000 compounds, 0.23% hits | reporter increase, % at 12.5 µM | AID 588692 | D54 ERlucT glycosylation luciferase reporter, 24 h; percent of 100 nM tunicamycin response;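 active = mean luciferase reporter signal, scaled so untreated is 0 and the glycosylation-blocking control 100, at or above a set limit in every replicate; inconclusive = mean reaches the limit but not every replicate does; inactive = mean below the limit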;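 note: luciferase carries N-glycosylation sites so blocking glycosylation raises the light; 0% = median of neutral control wells and 100% = median of 100 nM tunicamycin wells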
ABCB6 inh MLPCN: blocks the human ABCB6 transporter; fluorescence ratio to DMSO, % at 10 µM; K562-ABCB6 porphyrin accumulation, flow cytometry, 1 h; stronger effect = lower value; AID 602162; 360,000 compounds, 0.19% hits; Q9NP58;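 active = fluorescence ratio to DMSO below 75%, the collection mean minus 3 SD; inconclusive = too few cells collected in the well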;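 note: signal is porphyrin accumulated inside mitochondria; 100% equals median channel fluorescence of DMSO control wells; lower ratio means ABCB6 inhibition with less porphyrin fluorescence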
An asterisk follows results filed as active; i = inactive; u = inconclusive; x = not tested or not shown; + = active, no number. Most compounds without a hit are left out; they make up all but 1.6% or so of the library.

SMILES	Vif inh	Myeloid diff MLP	RAD54 inh	Glyco luc inh	ABCB6 inh MLPCN
O=c1c2ccccc2nc(/C=C/c2ccc([N+](=O)[O-])o2)n1CCCO	+	x	-24	-14	366
Cc1ccc(S(=O)(=O)N2CCCc3cc(NC(=O)c4c(F)cccc4F)ccc32)cc1	-2	+	11	-2	93
COc1ccc(S(=O)(=O)N(C)C[C@H]2Oc3ccc(NS(=O)(=O)c4cccs4)cc3C(=O)N([C@@H](C)CO)C[C@@H]2C)cc1	x	x	-1	x	x
O=C(C1CC1)N1C[C@H]2[C@@H](c3ccccc31)[C@H](CO)N2C(=O)c1cccc(F)c1	x	x	3	x	x
O=C(NCCCO)/C(=C/c1ccc(-c2cccc([N+](=O)[O-])c2)o1)NC(=O)c1ccccc1	10	i	-4	2	95
Nc1nonc1-c1nc2ccccc2n1CC(=O)NC1CCCC1	50*	i	0	-1	82
C=CCn1c(SCC(=O)Nc2nccs2)nnc1-c1cc2cccc(OC)c2o1	-1	i	8	-4	72*
O=C(O)c1ccccc1CSc1nc2ccccc2n1Cc1ccccc1C(=O)O	-5	+	x	-2	123
C[C@H](CO)N1C[C@H](C)[C@@H](CN(C)C(=O)Nc2ccc(F)cc2)OCCCC[C@H](C)Oc2ccc(NC(=O)NC3CCCCC3)cc2C1=O	x	x	-2	x	x
COc1cccc2oc3ccc(C#CC4(N)CCCCC4)cc3c(=O)c12	0	i	51*	-7	99
COc1ccc(OC)c(-c2nnc3n2N=C(c2ccc(OC)c(OCC4CC4)c2)CS3)c1	-4	+	-1	8	99
COc1cc2cc(/C=C/C(=O)c3ccco3)c(Cl)nc2cc1OC	33	i	-9	49*	182
Cc1ccc2nc(/C(C#N)=C/c3ccc(-c4cccc([N+](=O)[O-])c4)o3)[nH]c2c1	-3	+	x	1	169
C[C@H]1CCCCO[C@H](CN(C)C(=O)Nc2ccc3c(c2)OCO3)[C@@H](C)CN([C@@H](C)CO)C(=O)c2cc(NS(C)(=O)=O)ccc2O1	x	x	-7	x	x
O=C(O)CNC(=O)c1ccc(Oc2c(F)c(F)c(Oc3ccc(C(=O)NCC(=O)O)cc3)c(F)c2F)cc1	4	+	-12	2	100
CCCCn1c(NS(=O)(=O)c2ccccc2)c(S(=O)(=O)c2ccc(C)cc2)c2nc3ccccc3nc21	8	i	x	2	116
CN(C)CC(=O)Nc1ccc2c(c1)[C@@H]1C[C@@H](CC(=O)N3CCOCC3)O[C@@H](CO)[C@@H]1O2	x	x	-20	x	x
CCCCN(C(=O)C1CCN(C(=O)c2ccccc2C)CC1)c1c(N)n(CCCC)c(=O)[nH]c1=O	x	+	3	1	92
C[C@@H]1CN([C@H](C)CO)C(=O)c2cc(C#CCN(C)C)cnc2O[C@@H]1CN(C)C(=O)c1ccc2c(c1)OCO2	x	x	1	x	x
Cc1onc(-c2ccccc2)c1C(=O)N1CCN(S(=O)(=O)c2ccc(OC(F)(F)F)cc2)CC1	-4	i	-11	-1	96
CC(C)CC(=O)Nc1sc2c(c1C#N)CC(C)(C)NC2(C)C	56*	i	3	-1	101
CCOc1ccc(C(=S)N2CCOCC2)cc1OC	5	i	1	1	99
CCN(CC)C1=CC2=CC(=C(C#N)C#N)CCC2CC1 (stereo unspecified)	1	+	x	3	245
CC(=O)Nc1ccc(SCC(=O)NC(=O)c2ccc(S(=O)(=O)N(C)C)cc2)cc1	83*	i	6	4	83
CCC(C)NC(=O)CO/N=C/c1ccccc1OC(F)F (stereo unspecified)	1	i	-5	2	93
SMILES	Vif inh	Myeloid diff MLP	RAD54 inh	Glyco luc inh	ABCB6 inh MLPCN
CC(=O)Nc1ccc(S(=O)(=O)NCC(=O)OCC(=O)NC(=O)C2CCCCC2)cc1	8	i	7	-2	99
COc1ccc(N2CCN(Cc3nc4scc(-c5ccccc5)c4c(=O)[nH]3)CC2)cc1	x	i	x	-2	119
Nc1ccc2nc(-c3ccccc3)[nH]c2c1	8	+	8	-1	94
CC(C)C#Cc1ccc2c(c1)O[C@@H](CN(C)CC1CC1)[C@@H](C)CN([C@@H](C)CO)S2(=O)=O	x	x	3	x	x
CCn1c(COc2cccc(OC)c2)nnc1SCC(=O)NC1CCCC1	51*	i	-5	-1	97
C[C@H](NC(=O)C[C@H]1CC[C@@H](NC(=O)Cc2ccccn2)[C@@H](CO)O1)c1ccccc1	x	x	-5	x	x
CC(C)(C)c1ccc(Oc2ccc(NC(=O)c3ccco3)cn2)cc1	-13	+	x	0	103
O=C(C1CCC(=O)N(C2CCCC2)C1)N1CCN(Cc2cccc(F)c2)CC1 (stereo unspecified)	-5	+	0	-1	100
O=C(COc1ccc(S(=O)(=O)N2CCOCC2)cc1)NC1CCCC1	24	i	-8	2	96
CN1CCN(CC(=O)Nc2cc(N(C)C)nc3ccccc23)CC1	0	i	x	44*	99
CCc1nc2ccc(F)cc2c(C(=O)NC2CCCCC2C)c1C (stereo unspecified)	54*	i	-5	2	90
CCOC(=O)C1=C(C)N=c2s/c(=C\c3ccc(OC(C)=O)c(OCC)c3)c(=O)n2C1/C=C/c1ccccc1 (stereo unspecified)	-11	i	x	-1	138
CN1CCN(C(c2ccc(Cl)cc2)c2cc(Cl)c3cccnc3c2O)CC1 (stereo unspecified)	7	i	-6	33*	94
COc1ccc2c(-c3ccccc3)cc(SCC(N)=O)nc2c1	-4	+	-30	-5	96
COc1cc(C2=NOC(C(=O)NCc3ccc(F)cc3)C2)cc(OC)c1OC (stereo unspecified)	60*	u	-5	24	99
CCC(=O)N1C[C@@H](C)[C@H](OC)CN(C)C(=O)c2cc(NC(=O)Nc3cccc(F)c3)ccc2OC[C@@H]1C	x	x	20	x	x
Nc1ncnc2c1ncn2[C@@H]1O[C@H](CNS(=O)(=O)C2CC2)[C@@H](O)[C@H]1O	24	i	5	0	100
CN1CCN(c2cc(N3CCN(C(=O)c4ccco4)CC3)c3c4c(onc24)-c2ccccc2C3=O)CC1	-6	i	54*	-9	103
CCOC(=O)/C=C/C(=O)Nc1cc(S(=O)(=O)Nc2ccc(OC)cc2)ccc1N1CCOCC1	100*	i	7	-4	90
CCCN1C[C@@H](C)[C@H](OC)CN(C)C(=O)c2cc(NC(=O)c3cccc(F)c3)ccc2OC[C@H]1C	x	x	-2	x	x
Cc1ccc(S/C=C\C(=O)c2ccccc2)cc1	6	x	x	47*	97
CCS(=O)(=O)N1N=C(c2ccc(NS(C)(=O)=O)cc2)CC1c1ccccc1 (stereo unspecified)	3	+	-6	-1	184
